# Where “and” joins values, the source holds several entries; their conditions need not be identical. Equal entries are not always repeated. The campaign covered roughly 5,500 compounds. About 2,000 (36%) were called active. Another 18% or so got no clear call; they are omitted. The list shows a part of the results. Values without a mark were called inactive. Rule as the data show it: active = normalized growth mostly below about 0.91 (no sharp cut-off); inconclusive = no clear call, values can overlap the other calls; inactive = mostly above about 0.92.
# Experiment: chemical genetic growth profiling, strain panel (AID 1159580);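 also: tested at 20 µM; growth read once vehicle control cultures reached saturation at 30 °C; 1 = growth at the plate median or of vehicle wells; lower values mean less growth of the strain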
# Conditions: S. cerevisiae deletion strains, growth OD
compound,measurement,setting,value
Cc1cc(NC(=O)C2=C(O)c3ccccc3S(=O)(=O)N2C)no1,normalized growth,"locus YAL021C, strain ccr4, hits give low values",0.959
same,normalized growth,"locus YAL026C, strain drs2, hits give low values",0.97
same,normalized growth,"locus YAL030W, strain snc1, hits give low values",0.969
same,normalized growth,"locus YBL061C, strain skt5, hits give low values",0.965
same,normalized growth,"locus YBR009C, strain hhf1, hits give low values",0.961
same,normalized growth,"locus YBR021W, strain FUR4, hits give low values",1.01
same,normalized growth,"locus YBR023C, strain chs3, hits give low values",0.967
same,normalized growth,"locus YBR171W, strain sec66, hits give low values",0.926
same,normalized growth,"locus YBR229C, strain ROT2, hits give low values",0.991
same,normalized growth,"locus YBR231C, strain swc5, hits give low values",0.972
same,normalized growth,"locus YBR279W, strain paf1, hits give low values",0.992
same,normalized growth,"locus YCL011C, strain gbp2, hits give low values",0.982
same,normalized growth,"locus YCL016C, strain dcc1, hits give low values",0.968
same,normalized growth,"locus YCL029C, strain bik1, hits give low values",0.958
same,normalized growth,"locus YCL069W, strain vba3, hits give low values",0.963
same,normalized growth,"locus YCR088W, strain abp1, hits give low values",0.964
same,normalized growth,"locus YDL005C, strain med2, hits give low values",0.984
same,normalized growth,"locus YDL035C, strain GPR1, hits give low values",0.981
same,normalized growth,"locus YDL040C, strain nat1, hits give low values",0.964
same,normalized growth,"locus YDL074C, strain BRE1, hits give low values",1.03
same,normalized growth,"locus YDL101C, strain DUN1, hits give low values",0.997
same,normalized growth,"locus YDL134C, strain PPH21, hits give low values",0.995
same,normalized growth,"locus YDL185W, strain tfp1, hits give low values",0.876 (active)
same,normalized growth,"locus YDL192W, strain arf1, hits give low values",0.952
same,normalized growth,"locus YDR001C, strain nth1, hits give low values",0.95
same,normalized growth,"locus YDR069C, strain doa4, hits give low values",0.99
same,normalized growth,"locus YDR101C, strain arx1, hits give low values",1.01
same,normalized growth,"locus YDR137W, strain rgp1, hits give low values",1
same,normalized growth,"locus YDR150W, strain NUM1, hits give low values",0.975
same,normalized growth,"locus YDR159W, strain sac3, hits give low values",0.983
same,normalized growth,"locus YDR162C, strain NBP2, hits give low values",0.961
same,normalized growth,"locus YDR195W, strain ref2",0.965
same,normalized growth,"locus YDR297W, strain sur2, hits give low values",0.973
same,normalized growth,"locus YDR318W, strain mcm21, hits give low values",0.966
same,normalized growth,"locus YDR334W, strain swr1, hits give low values",0.963
same,normalized growth,"locus YDR335W, strain msn5, hits give low values",0.964
same,normalized growth,"locus YDR388W, hits give low values",0.945
same,normalized growth,"locus YDR392W, strain spt3, hits give low values",0.905
same,normalized growth,"locus YDR502C, strain sam2, hits give low values",0.98
same,normalized growth,"locus YEL003W, strain gim4, hits give low values",0.959
same,normalized growth,"locus YEL037C, strain rad23, hits give low values",0.961
same,normalized growth,"locus YEL061C, strain CIN8 (second series), hits give low values",0.951
same,normalized growth,"locus YEL061C, strain CIN8, hits give low values",0.977
same,normalized growth,"locus YER015W, strain faa2, hits give low values",0.98
same,normalized growth,"locus YER016W, strain bim1, hits give low values",0.946
same,normalized growth,"locus YER110C, hits give low values",0.937
same,normalized growth,"locus YER111C, strain swi4, hits give low values",0.962
same,normalized growth,"locus YER155C, strain BEM2 (second series), hits give low values",0.976
same,normalized growth,"locus YER155C, strain BEM2, hits give low values",0.975
same,normalized growth,"locus YER167W, strain BCK2, hits give low values",0.985
same,normalized growth,"locus YFR010W, strain ubp6, hits give low values",1
same,normalized growth,"locus YGL078C, strain dbp3, hits give low values",0.965
same,normalized growth,"locus YGL086W, strain mad1, hits give low values",0.999
same,normalized growth,"locus YGL167C, strain pmr1, hits give low values",0.978
same,normalized growth,"locus YGL173C, strain kem1, hits give low values",0.984
same,normalized growth,"locus YGL227W, strain vid30, hits give low values",0.973
same,normalized growth,"locus YGL240W, strain doc1, hits give low values",0.995
same,normalized growth,"locus YGL248W, strain PDE1, hits give low values",0.994
same,normalized growth,"locus YGL253W, strain hxk2, hits give low values",0.957
same,normalized growth,"locus YGR078C, strain PAC10, hits give low values",0.995
same,normalized growth,"locus YGR135W, strain pre9, hits give low values",0.929
same,normalized growth,"locus YGR252W, strain gcn5, hits give low values",0.998
same,normalized growth,"locus YHR013C, strain ard1, hits give low values",0.98
same,normalized growth,"locus YHR027C, strain rpn1, hits give low values",0.97
same,normalized growth,"locus YHR030C, strain SLT2, hits give low values",0.965 and 0.916
same,normalized growth,"locus YHR079C, strain IRE1 (second series), hits give low values",0.939
same,normalized growth,"locus YHR079C, strain IRE1, hits give low values",0.93
same,normalized growth,"locus YHR094C, strain hxt1, hits give low values",0.945
same,normalized growth,"locus YHR129C, strain ARP1, hits give low values",0.972
same,normalized growth,"locus YHR142W, strain chs7, hits give low values",0.991
same,normalized growth,"locus YHR200W, strain rpn10, hits give low values",0.947
same,normalized growth,"locus YIL066C, strain RNR3, hits give low values",1.01
same,normalized growth,"locus YIL073C, strain SPO22, hits give low values",0.881
same,normalized growth,"locus YIL125W, strain kgd1, hits give low values",0.939
same,normalized growth,"locus YIR030C, strain dcg1, hits give low values",0.928
same,normalized growth,"locus YJL092W, strain hpr5, hits give low values",0.97
same,normalized growth,"locus YJL095W, strain BCK1 (second series), hits give low values",0.971
same,normalized growth,"locus YJL095W, strain BCK1, hits give low values",1.01 and 0.962
same,normalized growth,"locus YJL115W, strain asf1, hits give low values",0.966
same,normalized growth,"locus YJL129C, strain trk1, hits give low values",0.924
same,normalized growth,"locus YJL134W, strain LCB3, hits give low values",0.965
same,normalized growth,"locus YJL154C, strain vps35, hits give low values",0.939
same,normalized growth,"locus YJL164C, strain tpk1, hits give low values",0.974
same,normalized growth,"locus YJL166W, strain qcr8, hits give low values",1
same,normalized growth,"locus YJL168C, strain set2, hits give low values",0.953
same,normalized growth,"locus YJL187C, strain SWE1 (second series), hits give low values",1
same,normalized growth,"locus YJR043C, strain POL32, hits give low values",1.02

# Source: PubChem BioAssay AID1159580 (chemical genetic matrix, 2015)
